Reference: PubChem BioAssay (Tox21)
Where “and” joins values, the source holds several entries; their conditions need not be identical. Equal entries are not always repeated. Inconclusive results are not listed. The source holds several records for some structures; these can differ, active in one and inactive in another. Calls of active or inactive are those of the source. Unless noted, calls follow the shape of the dose curve; as a rule, active = well fitted curve in the direction sought with a large enough effect in the repeat runs; inconclusive = weak or mixed curves; inactive = no such curve, though single readings can be large; an effect the other way counts as inactive or inconclusive.

Key:
[1] = qHTS assay to identify small molecule antagonists of the thyroid receptor (TR) signaling pathway - cell viability counter screen (AID 743064); also: nearly all actives have a fitted effect of over 50% in size; also: potency is read from the fitted curve at half-maximal effect
How it was run: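 GH3.TRE-Luc rat pituitary cells dosed after 4 hr plating, co-stimulated with T3 at 1 nM final, incubated 23.5 h at 37 C. Viability measured in the same wells by CellTiter-Fluor fluorescence after 30 min further at 37 C.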

[2] = qHTS assay to identify small molecule antagonists of the thyroid receptor (TR) signaling pathway (AID 743065); also: nearly all actives have a fitted effect of over 55% in size; also: potency is read from the fitted curve at half-maximal effect
How it was run: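 Antagonism measured as loss of luciferase signal in GH3 cells stably carrying a TRE-luciferase reporter, co-treated with compound and T3 (1 nM final) for 23.5 h at 37 C. Viability was read in the same well by CellTiter-Fluor.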

[3] = system: thyroid hormone receptor (rat, GH3 cells); test: qHTS assay to identify small molecule agonists of the thyroid receptor (TR) signaling pathway (AID 743066; calls by dose curve)
[4] = qHTS assay to identify small molecule antagonists of the estrogen receptor alpha (ER-alpha) signaling pathway - cell viability counter screen (AID 743074; calls by dose curve;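 also: HEK293 cells carrying ER-alpha-UAS-bla reporter stimulated with 17beta-estradiol; nearly all actives have a fitted effect of over 45% in size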; also: potency is read from the fitted curve at half-maximal effect)
[5] = molecular target: Estrogen receptor (Homo sapiens) (UniProt P03372); test: qHTS assay to identify small molecule agonists of the estrogen receptor alpha (ER-alpha) signaling pathway (AID 743075; calls by dose curve;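 also: HEK293 GripTite cells with ER-alpha and UAS-driven beta-lactamase reporter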)
[6] = qHTS assay to identify small molecule antagonists of the estrogen receptor alpha (ER-alpha) signaling pathway using the BG1 cell line - cell viability counter screen (AID 743081);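 also: compound given together with 17beta-estradiol as the ER stimulus; nearly all actives have a fitted effect of over 45% in size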; also: potency is read from the fitted curve at half-maximal effect
[7] = molecular target: Aryl hydrocarbon receptor (Homo sapiens) (UniProt P35869); test: qHTS assay to identify small molecule that activate the aryl hydrocarbon receptor (AhR) signaling pathway (AID 743085); also: nearly all actives have a fitted effect of over 15% in size; also: potency is read from the fitted curve at half-maximal effect;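 as to activation: HG2L7.5c1 human HepG2 liver cells with stably integrated DRE-driven firefly reporter; series mostly up to about 70 µM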
How it was run: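 HepG2 cells stably carrying a 20-DRE firefly luciferase reporter (HG2L7.5c1) treated with compound for 24 hr at 37C. Luciferase read by ONE-Glo luminescence, with CellTiter-Fluor viability read first.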

[8] = molecular target: Peroxisome proliferator-activated receptor gamma (Homo sapiens) (UniProt P37231); test: qHTS assay to identify small molecule agonists of the peroxisome proliferator-activated receptor gamma (PPARg) signaling pathway (AID 743094; active = well fitted activation curve with a large enough effect in the signal ratio in the repeat runs, not every such curve was filed as active; the % refers to the signal ratio; also: potency is read from the fitted curve at half-maximal effect)
How it was run: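 GeneBLAzer PPARg UAS-bla HEK293H cells carrying a stably integrated beta-lactamase reporter were pre-incubated 5 h at 37C, then exposed to compounds in DMSO for 17 h at 37C; LiveBLAzer B/G FRET substrate was added for 1 h at room temperature and fluorescence read.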

[9] = qHTS assay for small molecule agonists of the antioxidant response element (ARE) signaling pathway (AID 743202; active = well fitted activation curve with a large enough effect in the signal ratio in the repeat runs, not every such curve was filed as active; the % refers to the signal ratio; also: potency is read from the fitted curve at half-maximal effect)
How it was run: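 Quantitative high-throughput format in HepG2 cells bearing an integrated ARE-beta-lactamase reporter. Compound exposure lasted 16 h at 37 C, and fluorescence was read 2 h after adding LiveBLAzer B/G substrate at room temperature.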

Aromatase (Homo sapiens) = Aromatase (Homo sapiens) (UniProt P11511); test: qHTS assay to identify aromatase inhibitors (AID 743083); also: nearly all actives have a fitted effect of over 55% in size; also: potency is read from the fitted curve at half-maximal effect
[10] = qHTS assay to identify aromatase inhibitors - cell viability counter screen (AID 743084);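 also: cells stimulated with testosterone during compound exposure; nearly all actives have a fitted effect of over 55% in size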; also: potency is read from the fitted curve at half-maximal effect
[11] = qHTS assay to identify small molecule that activate the aryl hydrocarbon receptor (AhR) signaling pathway - cell viability counter screen (AID 743086); also: nearly all actives have a fitted effect of over 45% in size; also: potency is read from the fitted curve at half-maximal effect
How it was run: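 Cytotoxicity counter screen: CellTiter-Fluor signal (30 min, 37 C) in 4000 HepG2 cells/well carrying the DRE-luciferase reporter, following 24 h compound exposure at 37 C.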

[12] = qHTS assay to identify small molecule antagonists of the peroxisome proliferator-activated receptor gamma (PPARg) signaling pathway - cell viability counter screen (AID 743194); also: nearly all actives have a fitted effect of over 55% in size; also: potency is read from the fitted curve at half-maximal effect
How it was run: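 Viability was measured as CellTiter-Glo luminescence in GeneBLAzer PPARg UAS-bla HEK293H cells. These cells had been exposed 17 h at 37 C to compounds together with rosiglitazone at 50 nM final, with the beta-lactamase readout taken in the same wells.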

[13] = qHTS assay for small molecule activators of the heat shock response signaling pathway (AID 743210; active = well fitted activation curve with a large enough effect in the signal ratio in the repeat runs, with a control signal flat, not every such curve was filed as active; the % refers to the signal ratio;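 also: HeLa cells with beta-lactamase reporter driven by heat shock elements; series mostly up to about 63 µM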)
How it was run: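 HeLa HSE-bla cells, overnight plating; cpd in DMSO 5 h, 37 C; LiveBLAzer B/G FRET substrate 2.5 h RT; fluorescence intensity read.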

[14] = qHTS assay for small molecule agonists of the antioxidant response element (ARE) signaling pathway - cell viability counter screen (AID 743203; calls by dose curve; also: nearly all actives have a fitted effect of over 55% in size; also: potency is read from the fitted curve at half-maximal effect)
How it was run: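 CellSensor ARE-bla HepG2 cells, 2,000 per well, rested 5 hrs at 37C/5% CO2, then exposed to compound in DMSO for 16 hrs; viability read as CellTiter-Glo luminescence after 30 min at room temperature, in the reporter wells.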

[15] = qHTS assay for small molecule activators of the heat shock response signaling pathway - cell viability counter screen (AID 743209); also: nearly all actives have a fitted effect of over 50% in size; also: potency is read from the fitted curve at half-maximal effect
How it was run: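 CellSensor HSE-bla HeLa cells, plated overnight at 37 C/5% CO2, were exposed to compounds in DMSO for 5 h at 37 C. Viability was then read in the same wells by CellTiter-Glo luminescence after 30 min at room temperature.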

[16] = molecular target: Estrogen receptor (Homo sapiens) (UniProt P03372); test: qHTS assay to identify small molecule agonists of the estrogen receptor alpha (ER-alpha) signaling pathway using the BG1 cell line (AID 743079); also: nearly all actives have a fitted effect of over 20% in size; also: potency is read from the fitted curve at half-maximal effect
[17] = molecular target: Peroxisome proliferator-activated receptor gamma (Homo sapiens) (UniProt P37231); test: qHTS assay to identify small molecule antagonists of the peroxisome proliferator-activated receptor gamma (PPARg) signaling pathway (AID 743191; calls by dose curve; also: nearly all actives have a fitted effect of over 30% in size; also: potency is read from the fitted curve at half-maximal effect)
How it was run: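 Beta-lactamase reporter under UAS control in HEK293H PPARg-bla cells; compound treatment 17 h at 37C. Read-out: fluorescence intensity after 1 h room-temperature incubation with LiveBLAzer B/G FRET substrate.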

[18] = qHTS assay to identify small molecule antagonists of the estrogen receptor alpha (ER-alpha) signaling pathway using the BG1 cell line (AID 743080; calls by dose curve;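 also: BG1 cells stimulated with 17beta-estradiol alongside compound; series mostly up to about 70 µM; nearly all actives have a fitted effect of over 25% in size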)
How it was run: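 After 5 days in phenol-red-free 10% charcoal-stripped FBS medium, BG1-Luc-4E2 cells were seeded, left 24 h at 37 C, co-treated with compounds and 17beta-estradiol for 21.5 h, then assayed for viability and luciferase.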

Measured: Potency

Estrogen receptor (Homo sapiens), sequence (P03372 whole entry, looked up): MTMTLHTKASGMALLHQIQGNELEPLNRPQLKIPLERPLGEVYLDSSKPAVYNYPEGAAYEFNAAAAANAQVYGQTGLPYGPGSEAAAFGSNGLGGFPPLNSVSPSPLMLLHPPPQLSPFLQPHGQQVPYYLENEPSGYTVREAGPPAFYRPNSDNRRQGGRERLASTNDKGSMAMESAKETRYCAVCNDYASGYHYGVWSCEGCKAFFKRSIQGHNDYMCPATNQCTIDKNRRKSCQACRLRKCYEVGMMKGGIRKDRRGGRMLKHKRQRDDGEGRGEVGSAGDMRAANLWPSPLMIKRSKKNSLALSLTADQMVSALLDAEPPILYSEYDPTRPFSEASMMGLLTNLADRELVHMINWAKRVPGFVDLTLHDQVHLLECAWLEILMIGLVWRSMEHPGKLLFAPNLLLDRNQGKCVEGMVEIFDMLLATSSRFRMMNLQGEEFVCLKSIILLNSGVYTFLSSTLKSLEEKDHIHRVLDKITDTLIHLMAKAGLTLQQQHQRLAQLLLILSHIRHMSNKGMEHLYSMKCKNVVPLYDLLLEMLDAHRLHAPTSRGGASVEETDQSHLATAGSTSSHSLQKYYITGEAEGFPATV
Aromatase (Homo sapiens), sequence (P11511 whole entry, looked up): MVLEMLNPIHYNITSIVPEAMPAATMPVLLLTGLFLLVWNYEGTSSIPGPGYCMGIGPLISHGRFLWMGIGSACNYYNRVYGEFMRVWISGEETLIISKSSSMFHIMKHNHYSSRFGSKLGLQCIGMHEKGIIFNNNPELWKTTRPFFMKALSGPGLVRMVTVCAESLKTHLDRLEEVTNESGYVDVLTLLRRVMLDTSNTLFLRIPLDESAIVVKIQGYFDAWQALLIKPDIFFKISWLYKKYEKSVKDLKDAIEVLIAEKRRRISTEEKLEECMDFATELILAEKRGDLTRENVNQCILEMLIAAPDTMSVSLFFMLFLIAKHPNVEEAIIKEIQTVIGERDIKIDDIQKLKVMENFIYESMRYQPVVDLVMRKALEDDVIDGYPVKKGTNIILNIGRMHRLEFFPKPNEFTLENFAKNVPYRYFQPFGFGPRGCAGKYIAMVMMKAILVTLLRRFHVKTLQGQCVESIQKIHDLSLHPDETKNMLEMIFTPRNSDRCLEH
Peroxisome proliferator-activated receptor gamma (Homo sapiens), sequence (P37231 whole entry, looked up): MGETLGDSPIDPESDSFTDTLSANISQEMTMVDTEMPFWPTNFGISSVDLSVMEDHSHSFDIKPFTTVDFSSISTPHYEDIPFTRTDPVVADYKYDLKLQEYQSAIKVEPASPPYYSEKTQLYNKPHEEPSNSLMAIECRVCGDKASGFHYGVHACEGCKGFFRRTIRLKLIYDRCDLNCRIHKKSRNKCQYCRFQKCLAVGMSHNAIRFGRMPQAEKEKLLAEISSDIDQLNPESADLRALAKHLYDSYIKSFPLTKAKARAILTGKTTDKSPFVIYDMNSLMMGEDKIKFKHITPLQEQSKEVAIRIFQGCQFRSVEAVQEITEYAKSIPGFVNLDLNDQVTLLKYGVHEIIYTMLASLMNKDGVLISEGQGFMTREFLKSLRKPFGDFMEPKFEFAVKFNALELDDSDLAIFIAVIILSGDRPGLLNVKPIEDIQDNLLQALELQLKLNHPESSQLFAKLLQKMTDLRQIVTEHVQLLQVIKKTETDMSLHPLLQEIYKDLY
Aryl hydrocarbon receptor (Homo sapiens), sequence (P35869 whole entry, looked up): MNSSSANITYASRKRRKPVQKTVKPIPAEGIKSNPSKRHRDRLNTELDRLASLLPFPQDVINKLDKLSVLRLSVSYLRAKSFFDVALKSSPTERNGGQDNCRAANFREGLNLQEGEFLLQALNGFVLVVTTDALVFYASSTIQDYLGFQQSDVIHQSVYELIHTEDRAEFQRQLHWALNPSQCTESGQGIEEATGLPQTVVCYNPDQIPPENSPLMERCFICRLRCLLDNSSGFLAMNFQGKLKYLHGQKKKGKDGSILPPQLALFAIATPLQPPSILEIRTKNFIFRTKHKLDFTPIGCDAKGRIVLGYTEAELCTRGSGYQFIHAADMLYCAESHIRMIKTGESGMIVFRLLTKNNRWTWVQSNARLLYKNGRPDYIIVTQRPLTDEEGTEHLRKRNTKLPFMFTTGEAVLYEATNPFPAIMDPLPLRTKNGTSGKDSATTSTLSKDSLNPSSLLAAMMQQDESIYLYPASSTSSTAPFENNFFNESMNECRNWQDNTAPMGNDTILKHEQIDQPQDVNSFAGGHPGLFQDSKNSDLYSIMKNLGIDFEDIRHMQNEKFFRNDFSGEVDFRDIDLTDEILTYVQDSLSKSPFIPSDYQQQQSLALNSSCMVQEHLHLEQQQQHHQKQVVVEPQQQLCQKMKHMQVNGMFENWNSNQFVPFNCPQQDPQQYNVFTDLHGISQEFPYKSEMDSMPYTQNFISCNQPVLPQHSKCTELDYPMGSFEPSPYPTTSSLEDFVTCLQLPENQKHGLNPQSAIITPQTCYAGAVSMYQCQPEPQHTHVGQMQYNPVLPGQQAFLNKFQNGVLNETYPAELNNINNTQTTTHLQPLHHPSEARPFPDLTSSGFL

CC(C)(C)c1csc(-c2cc3cc(OCc4ccccc4CC(=O)O)ccc3o2)n1
active: [1] 54.5 µM | [2] 61.1 µM | [4] 24.5 µM | [8] 0.776 µM | [9] 4.86 µM
inactive: [3] | [5] | [6] | [7]

CCN(CC)c1ccc2c(-c3ccc(S(=O)(=O)O)cc3S(=O)(=O)[O-])c3ccc(=[N+](CC)CC)cc-3oc2c1
active: [1] 8.91 µM | [2] 35.5 µM | [6] 7.94 µM | Aromatase (Homo sapiens) 35.5 µM | [10] 3.98 µM | [11] 6.31 µM
not listed: [14] | [15] | [16] | [17] | [18]
inactive: all other assays above

CC(C)Cn1cnc2c(N)nc3ccccc3c21
active: [7] 9.44 µM
not listed: [6] | [9] | [16] | [17] | [18]
inactive: all other assays above

CCC(CC)C(C)CCOC(C)=O (stereo not drawn)
not listed: [5] | [16] | [17] | [18]
inactive: all other assays above

COc1cc(/C=C/c2ccccc2)oc(=O)c1
active: [16] 2.52 µM
not listed: [7] | [8] | [9] | [18]
inactive: all other assays above

O=C(O)CCN(C1(C(=O)NO)CCCC1)S(=O)(=O)c1ccc(Oc2ccc(F)cc2)cc1
not listed: [5] | [9] | [12] | [16] | [17] | [18]
inactive: all other assays above

CCCCCCCCCCCCCC[N+](C)(C)C
active: [1] 4.22 µM and 11.8 µM and 8.63 µM | [2] 2.98 µM and 5.91 µM and 5.44 µM | [4] 23.9 µM and 37.6 µM | Aromatase (Homo sapiens) 10.6 µM and 23.5 µM and 15.3 µM | [11] 16.8 µM and 52.7 µM and 54.4 µM | [12] 18.8 µM and 24.5 µM and 29.8 µM | [14] 23.5 µM and 17.2 µM and 26.6 µM | [15] 21.1 µM and 15.5 µM and 23.7 µM
inactive: [3] | [5] | [6] | [7]
inactive and 59.1 µM (active): [10]

CCCC(=O)OC(C)(C)Cc1ccccc1
not listed: [5] | [8] | [11] | [16] | [17] | [18]
inactive: all other assays above

COC(=O)C1=C(C)NC(C)=C(C(=O)OCCN2CCN(C(c3ccccc3)c3ccccc3)CC2)C1c1cccc([N+](=O)[O-])c1 (stereo not drawn)
active: [1] 8.41 µM | [2] 6.68 µM | [6] 3.76 µM | Aromatase (Homo sapiens) 13.3 µM | [17] 9.44 µM
inactive: [3] | [4] | [5] | [10] | [7] | [12] | [15]

CCCCOC(=O)CC
not listed: [5] | [8] | [16] | [17] | [18]
inactive: all other assays above

NC(=O)c1cccc([N+](=O)[O-])c1
not listed: [12]
inactive: all other assays above

CC1(C)CCC[C@]2(C)[C@H]3CC(=O)O[C@]3(C)CC[C@@H]12
active: [2] 54.5 µM
not listed: [9] | Aromatase (Homo sapiens) | [17]
inactive: all other assays above

Nc1ccc(Oc2ccc(Cl)cc2)cc1
active: [2] 30 µM | Aromatase (Homo sapiens) 23.8 µM
not listed: [9] | [11] | [17] | [18]
inactive: all other assays above

CCC(COC(=O)CCS)(COC(=O)CCS)COC(=O)CCS
not listed: [9] | [13]
inactive: all other assays above
